# Compound activity from PubChem BioAssay.
# RGS12 GoLoco inh = qHTS Assay for Inhibitors of RGS12 GoLoco Motif Activity (Red Fluorophore) | Gai1:RGS12 GoLoco peptide FP, rhodamine, 10 min | Potency, µM (titrated, usually from 61.6 µM), for inactives: top-dose activity, negative = inhibition, most hits filed as inhibitors | 230,000 tested, 0.44% active | AID 880, 2007; active = well fitted inhibition curve with a large enough effect, not every such curve was filed as active; inactive = no such curve, though single readings can be large or run the other way; note: nearly all actives have a fitted effect of over 30% in size
# RECQ1 inh = qHTS Assay for Inhibitors of RecQ-Like Dna Helicase 1 (RECQ1) | 240,000 tested, 0.54% active | ATP-dependent DNA helicase Q1 (Homo sapiens), P46063 | RECQ1 DNA unwinding, red fluorescence kinetic read | Potency, µM (highest dose often 57.3 µM), for the others: top-dose activity, negative = inhibition, most hits filed as inhibitors;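 note: plate controls were vehicle for no effect and no enzyme for full effect; nearly all actives have a fitted effect of over 30% in size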
#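 50 nM RECQ1T1 preincubated 15 min with compound in Tris pH 8.0 buffer with MgCl2, DTT, Tween-20 and 2.5 ug/ml poly(dI-dC); started with 200 nM TAMRA/BHQ-2 forked duplex and 2 mM ATP. Unwinding read as fluorescence (525/598 nm), two reads 2 h apart.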
# APE1 inh = qHTS Assay for Inhibitors of the Human Apurinic/apyrimidinic Endonuclease 1 (APE1). DNA repair nuclease/redox regulator APEX1 (Homo sapiens), P27695. recombinant APE1, TAMRA/BHQ-2 abasic DNA cleavage fluorescence. Potency, µM (series often up to 65.8 µM), without a hit: at the top dose activity change, negative = inhibition, most hits filed as inhibitors. 350,000 tested, 0.35% active. AID 2517, 2012;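 note: plate controls were vehicle for no effect and reference inhibitor for full effect; nearly all actives have a fitted effect of over 55% in size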
#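 Incision of a quenched TAMRA/BHQ-2 THF abasic-site duplex (50 nM) by 0.75 nM APE1, after 15 min compound preincubation, measured as fluorescence increase over three 60 s reads. Values normalized to buffer, DMSO and NSC13755 control wells.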
# KDM4E inh = qHTS Assay for Inhibitors of Human Jumonji Domain Containing 2E (JMJD2E); JMJD2E catalytic domain, FDH-coupled NADH fluorescence (FDH is formaldehyde dehydrogenase); Potency, µM (highest dose often 57.1 µM), without a hit: top-dose activity change, negative = inhibition, usual class: inhibitors; 230,000 tested, 1.6% active; active = well fitted inhibition curve with a large enough effect, not every such curve was filed as active; inconclusive = small, poorly fitted or top-dose-only effect, or another doubt; inactive = no such curve, though single readings can be large or run the other way;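 note: 0% = wells with enzyme and -100% = buffer wells without enzyme; nearly all actives have a fitted effect of over 50% in size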
# BLM helicase inh = qHTS Assay for Inhibitors of Bloom's syndrome helicase (BLM) | AID 2528, 2010 | RecQ-like DNA helicase BLM (Homo sapiens), P54132 | 350,000 tested, 0.2% active | recombinant BLM DNA unwinding, fluorescence dequenching | Potency, µM (doses to about 56.1 µM), without a hit: at the top dose activity change, negative = inhibition, most hits filed as inhibitors;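 note: plate controls were vehicle for no effect and no enzyme for full effect; nearly all actives have a fitted effect of over 35% in size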
# Target sequence (P54132 whole entry, looked up): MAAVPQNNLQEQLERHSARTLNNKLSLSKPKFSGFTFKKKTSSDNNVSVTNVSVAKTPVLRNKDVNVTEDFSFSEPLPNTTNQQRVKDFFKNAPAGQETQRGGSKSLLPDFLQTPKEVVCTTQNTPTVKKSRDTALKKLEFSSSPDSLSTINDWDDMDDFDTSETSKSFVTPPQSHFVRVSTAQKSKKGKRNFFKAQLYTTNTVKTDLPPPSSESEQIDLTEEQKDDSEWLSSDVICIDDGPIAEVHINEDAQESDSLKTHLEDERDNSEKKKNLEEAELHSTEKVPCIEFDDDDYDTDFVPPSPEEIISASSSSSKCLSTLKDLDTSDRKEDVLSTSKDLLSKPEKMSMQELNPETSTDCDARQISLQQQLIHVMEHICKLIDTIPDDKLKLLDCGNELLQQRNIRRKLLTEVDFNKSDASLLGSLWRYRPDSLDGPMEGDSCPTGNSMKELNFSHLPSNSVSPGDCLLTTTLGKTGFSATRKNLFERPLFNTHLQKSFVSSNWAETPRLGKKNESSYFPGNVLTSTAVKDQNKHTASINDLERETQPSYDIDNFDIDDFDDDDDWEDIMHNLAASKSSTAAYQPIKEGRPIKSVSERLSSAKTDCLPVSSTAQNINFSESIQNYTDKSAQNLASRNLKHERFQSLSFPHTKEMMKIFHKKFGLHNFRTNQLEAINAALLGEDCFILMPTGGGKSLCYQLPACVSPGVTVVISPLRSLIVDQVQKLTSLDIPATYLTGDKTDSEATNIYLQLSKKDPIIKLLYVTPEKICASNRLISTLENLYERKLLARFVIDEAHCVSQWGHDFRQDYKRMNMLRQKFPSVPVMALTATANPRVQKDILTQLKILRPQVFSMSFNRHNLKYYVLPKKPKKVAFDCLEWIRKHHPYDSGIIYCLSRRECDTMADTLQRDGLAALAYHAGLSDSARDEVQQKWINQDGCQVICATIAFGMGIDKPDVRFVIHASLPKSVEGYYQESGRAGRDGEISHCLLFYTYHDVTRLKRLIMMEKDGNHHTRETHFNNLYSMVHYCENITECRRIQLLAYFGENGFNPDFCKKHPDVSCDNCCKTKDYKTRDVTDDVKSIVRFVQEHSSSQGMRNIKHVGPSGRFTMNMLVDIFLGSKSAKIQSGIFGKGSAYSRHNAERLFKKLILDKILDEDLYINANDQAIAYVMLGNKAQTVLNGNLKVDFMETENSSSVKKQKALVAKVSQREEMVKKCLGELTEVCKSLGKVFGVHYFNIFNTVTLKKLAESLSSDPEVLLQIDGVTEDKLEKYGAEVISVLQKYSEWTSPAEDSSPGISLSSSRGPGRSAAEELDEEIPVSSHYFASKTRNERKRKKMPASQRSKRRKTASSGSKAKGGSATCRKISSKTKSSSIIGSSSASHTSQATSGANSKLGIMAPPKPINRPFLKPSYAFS
# L3MBTL1 block = qHTS Assay for the Inhibitors of L3MBTL1 | Lethal(3)malignant brain tumor-like protein 1 (Homo sapiens), Q9Y468 | AlphaScreen L3MBTL1–H3K9me1 peptide binding | Potency, µM (titrated, usually from 57.1 µM), without a hit: at the highest dose activity, negative = inhibition, most hits filed as inhibitors | 230,000 tested, 0.66% active | AID 485360, 2010; note: nearly all actives have a fitted effect of over 60% in size
#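 AlphaScreen proximity signal between nickel-chelate acceptor and streptavidin donor beads (final 10 ug/mL) reports binding of 50 nM L3MBTL1 to 75 nM biotin-H3 K9me1 peptide; complex incubated with compounds 30 min at room temperature; cefsulodin titration as control.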
# Numbers without * were called inactive; i = inactive; u = inconclusive; x = no result given; [ ] = dose if it differs, or a comment. Shown is part of a subset that was picked to be rich in hits. Unless noted, calls come from the whole dose curve; as a rule, active = well fitted curve in the direction sought with a large enough effect; inconclusive = small, poorly fitted or top-dose-only effect, or another doubt; inactive = no such curve, though single readings can be large; an effect the other way counts as inactive or inconclusive. Unless noted, % is set by controls: 0 for no effect and ±100 for the full control effect; potency is the fitted concentration of half-maximal effect.
SMILES,RGS12 GoLoco inh,RECQ1 inh,APE1 inh,KDM4E inh,BLM helicase inh,L3MBTL1 block
COc1nc(Cl)cn(-c2ccc(C)cc2)c1=O,-1%,1%,2%,9%,3%,1%
CCC(=O)NC(c1ccccc1OC)c1ccc2cccnc2c1O (stereo not drawn),5%,-1%,6%,25µM*,2%,u
CC(C)CN1CC[C@@]2(CCCN(S(=O)(=O)c3ccccc3)C2)C1,13%,-7%,11%,x,2%,x
O=C(Cc1cccc2ccccc12)N/N=C/c1ccc(OC(=O)/C=C/c2ccco2)cc1,15%,-7%,u,4%,-8%,25µM*
COc1cccc(/C=N/NC(=O)C(=O)N2CCCC2)c1OC,-7%,-15%,10%,0%,0%,5%
O=C(O)c1ccc(C2NCC(c3ccccc3Cl)c3c2[nH]c2ccccc32)cc1 (stereo not drawn),-9%,i,10%,u,-6%,-8%
CN(C)S(=O)(=O)c1cccc(NC(=S)N/N=C/c2ccc(O)c(O)c2O)c1,-16%,-8%,u,7.9µM*,-11%,1.6µM*
O=C(O)CCC/C=C\CC1C2CCC(O2)C1CNNC(=O)Nc1ccccc1 (stereo not drawn),1%,1%,-1%,5%,-10%,x
COc1cc(C2OCC3C(c4ccc(OC5OC(CO)C(O)C(O)C5O)c(OC)c4)OCC23)ccc1O (stereo not drawn),-12%,u,5%,28µM*,1%,2%
COCCN(C(=O)COC(=O)Cc1coc2cc3c(cc12)CCC3)c1c(N)n(Cc2ccccc2)c(=O)[nH]c1=O,x,x,9.5µM*,x,x,u
Cc1ccc(OCC(=O)NCC(=O)OCc2cc(=O)n3nc(C)sc3n2)cc1,x,x,x,x,0%,x
CCCSc1nc(C)c(-c2csc(C(C#N)=C3CCCC3)n2)cc1C#N,113%,7.9µM*,u,u,-6%,u
O=P(O)(O)CP(=O)(O)O,-4%,7%,12%,0.35µM*,-3%,-10%
CC(O)/C=C/c1cccc[n+]1C (stereo not drawn),7.9µM*,i,24%,7.9µM*,-1%,-9%
Cc1ccc(C)c(N(CC(=O)Nc2ccccc2C(=O)NCc2ccco2)S(=O)(=O)c2ccccc2)c1,11%,-3%,3%,4µM*,-10%,u
Cc1cc(-n2c(C)nc3ccccc3c2=O)ccc1NC(=O)c1cccc([N+](=O)[O-])c1C,x,x,x,x,0%,x
COc1ccc(-c2no[n+]([O-])c2C#N)cc1,x,x,1%,x,x,x
Cc1ccc(-n2c(=O)c3ccccc3n(CC(=O)Nc3cccc(C(F)(F)F)c3)c2=O)cc1,x,x,x,x,-15%,x
CC(C)c1ccc(S(=O)(=O)/N=C2/C=C(Sc3ncn[nH]3)C(=O)c3ccccc32)cc1,-40%,0%,4%,1%,10µM*,u
Cc1nc2c(c(=O)n1Cc1ccccc1Cl)c1nc3ccccc3nc1n2Cc1ccco1,34%,-4%,-6%,u,2%,x
COc1ccc(/C=C/c2cc(OC)c(OC)cc2CC[N+](C)(C)C)cc1,2%,i,19%,u,3%,x
CO[C@@H]1c2cc(F)ccc2/C(=C\CCOC(=O)C/C=C/c2ccccc2)[C@H]1C,-6%,-4%,3%,-3%,3%,x
COCCN(C(=O)COC(=O)COc1ccc2c(c1)CCC2)c1c(N)n(Cc2ccccc2)c(=O)[nH]c1=O,x,x,-7%,x,x,9%
O=C(O)COc1ccc2c(c1)O/C(=C\c1ccco1)C2=O,x,x,13µM*,x,-9%,x
CCN1CCN(c2oc(-c3ccc(COc4ccc(OC)cc4)o3)nc2C#N)CC1,x,x,x,x,-5%,x
SMILES,RGS12 GoLoco inh,RECQ1 inh,APE1 inh,KDM4E inh,BLM helicase inh,L3MBTL1 block
CNC(=S)Nc1ccccc1-c1ccccc1,6%,-1%,2%,2%,0%,1%
COc1cc(OC)c2cc(C(=O)N/N=C/c3cccc(OC)c3O)[nH]c2c1,6%,-3%,-6%,10µM*,-5%,-2%
COc1ccc2c(c1)-c1c(ssc1=S)C(C)(C)N2,-9%,i,-8%,-21%,-5%,20µM*
COc1ccccc1N1CCN(c2ccc3ccccc3n2)CC1,x,x,24%,x,-8%,x
CCOC(=O)CSc1n[nH]c(=S)s1,-10%,-3%,5%,10µM*,-8%,45%
O=C(O)/C=C/C(=O)Nc1ccc(Oc2ccc(NC(=O)/C=C/C(=O)O)cc2)cc1,-9%,i,u,-2%,-24%,25µM*
S=c1[nH]nc(-c2ccccn2)n1/N=C/c1c(Cl)cccc1Cl,0%,1%,7%,-7%,0%,20µM*
COCCCNC(=O)C1CCN(Cc2nc(-c3ccc(OC)c(OC)c3)oc2C)CC1,x,x,x,x,5%,x
O=C1CSC(=S)N1/N=C/c1c(F)cccc1F,x,x,35%,x,-5%,x
CN1C(=O)c2ccccc2Sc2ccc(NC(=O)COc3ccccc3)cc21,x,x,x,x,-7%,x
Cc1cc(/C=C2\SC(=O)N(C)C2=O)c(C)n1-c1ccc(O)cc1,x,x,-20%,x,-6%,0%
Oc1c(C(c2cccs2)N2CCN(c3ccccc3)CC2)ccc2cccnc12 (stereo not drawn),1%,-2%,2%,7.9µM*,-6%,x
C[Si](C)(C)O[Si](C)(C)C,8%,x,x,x,4%,x
O=C(Nc1ccc2ccccc2c1)C(=O)C1C(=O)Nc2ccccc21 (stereo not drawn),9%,i,0%,8.9µM*,2%,7%
COc1ccccc1CNc1nc(-c2ccco2)nn1S(=O)(=O)c1ccc2ccccc2c1,x,x,x,x,-8%,x
NC(=O)c1ccccc1NC(=O)C1CCCN(c2ncnc3onc(-c4ccc(F)cc4)c23)C1 (stereo not drawn),x,x,x,x,-4%,x
O=C(Cn1cnc2ccc(Cl)cc2c1=O)NC1CCS(=O)(=O)C1 (stereo not drawn),x,x,8%,x,x,2%
Nc1c(N=Nc2ccc(-c3ccc(N=Nc4cc(S(=O)(=O)O)c5ccccc5c4N)cc3)cc2)cc(S(=O)(=O)O)c2ccccc12,238%,10µM*,32µM*,x,4µM*,x
C[C@@H](NC(=O)[C@@H]1Cc2ccccc2CN1C(=O)OC(C)(C)C)C(=O)NCC1CCCO1 (stereo partly drawn),x,x,17%,x,1%,x
